Several values for one entry are separate records, joined by “and”; a condition that tells them apart may be missing. Equal values may be shown once. Among all 300,000 compounds or so, about 37,000 (12%) were called active. The sample holds actives, similar compounds and a random draw of the others, so the mix is not that of the screen. Cut-off read from the data, not from the text of the source: active = max response mostly above about 13% (no sharp cut-off); inactive = mostly below about 14%.
Assay: Cycloheximide Counterscreen for Small Molecule Inhibitors of Shiga Toxin; note: read at 38.3 µM for the half of the compounds with a filed dose; 0% is about no effect
Settings: cell reporter, cycloheximide protein synthesis inhibition counterscreen; active compounds read high

| SMILES | max response |
| --- | --- |
| Cc1ccc(NC(=O)c2ccc(S(=O)(=O)NCC3CCCO3)cc2)cc1C (stereo not drawn) | 9.52% (inactive) |
| COc1ccc(CNC(=O)C(=O)NCC2OCCN2C(=O)c2ccc(OC)cc2)cc1 (stereo not drawn) | -1.12% (inactive) |
| CC(=O)NS(=O)(=O)c1ccc(N/C(N)=N/c2nc(C)cc(C)n2)cc1 | -0.472% (inactive) |
| COc1ccc(NC(=O)Nc2cccc3cccnc23)cc1 | 55.8% (active) |
| Cc1cc(C)nc(N/N=C/c2c(C)oc3ccccc23)n1 | 1.89% (inactive) |
| Nc1[nH][nH]c(=O)c1N=Nc1ccc2c(c1)OCO2 | 37.1% (active) |
| Cc1cc(C)cc(OCC(=O)NC(C)c2ccccc2)c1 (stereo not drawn) | 4.02% (inactive) |
| Oc1ccc(Br)cc1C=Nc1ccc2[nH]ncc2c1 | -2.62% (inactive) |
| COc1ccc2[nH]c(C(=O)N/N=C/c3cc(OC)c(OC)c(OC)c3)cc2c1 | 13.6% (inactive) |
| OC1CCCN(c2ncnc3c2nnn3Cc2c(F)cccc2Cl)C1 (stereo not drawn) | 7.82% (inactive) |
| CCn1c(C(O)c2cc(OC)ccc2OC)nc2ccccc21 (stereo not drawn) | 5.8% (inactive) |
| Clc1cccc(Cl)c1OCCOCCNCc1ccccc1 | 1.5% (inactive) |
| CCOc1ccc(N(C)Cc2cc(=O)oc3ccc(OC)cc23)cc1 | -1.56% (inactive) |
| CCc1ccc(-c2cc(C)no2)cc1S(=O)(=O)NCCc1ccc(S(N)(=O)=O)cc1 | -3.78% (inactive) |
| CN(C)c1ccc(C(CC(=O)O)C(=O)O)cc1 (stereo not drawn) | 38.6% (active) |
| Cc1ccc(S(=O)(=O)N2CCN(C)CC2)cc1 | 1.47% (inactive) |
| COc1ccc(N2CCN(S(=O)(=O)c3ccc4c(c3)N(C(C)=O)CCO4)CC2)cc1 | 2.5% (inactive) |
| CCOc1ccc2nc(NCCNC(=O)C(C)(C)C)c(C)cc2c1 | 3.67% (inactive) |
| Cc1nc(-c2ccc(NC(=O)c3cccs3)cc2)cs1 | 23.7% (active) |
| CC(=O)c1ccc(N2CCN(CC(=O)Nc3ccccc3N3CCOCC3)CC2)cc1 | -0.941% (inactive) |
| O=C(COc1cc2oc(=O)c3c(c2cc1Cl)CCC3)NCCCN1CCOCC1 | 6.01% (inactive) |
| O=C1CN(c2nc(-c3ccccc3)c3cc(Br)ccc3n2)c2ccccc2N1 | -2.03% (inactive) |
| O=C(NCC1CCN(Cc2ccccc2Cl)CC1)Nc1cccc(Cl)c1 | 9.67% (inactive) |
| Cc1ccccc1Nc1nc(N)nc(CN2CCN(c3ccccn3)CC2)n1 | 0.552% (inactive) |

| SMILES | max response |
| --- | --- |
| CCOc1ccc(C(O)Cn2c(=N)n(CCN3CCCCC3)c3ccccc32)cc1 (stereo not drawn) | -4.27% (inactive) |
| CCc1ccc(CN(C)C(=O)C2CCC(=O)N(Cc3cccc(OC)c3)C2)nc1 (stereo not drawn) | 4.36% (inactive) |
| COC(=O)C1=C(C)NC(=O)NC1/C=C/c1ccccc1 (stereo not drawn) | 0.456% (inactive) |
| N#CCOc1ccc(C2=NO[C@@H]3[C@@H]4C[C@@H]([C@H]5C(=O)N(c6ccc7c(c6)OCO7)C(=O)[C@@H]45)[C@H]23)cc1 | -3.49% (inactive) |
| Cc1ccc(C(=O)NNc2ncnc3ccccc23)cc1 | 37.5% (active) |
| Cn1c(CCNS(=O)(=O)c2ccc(F)cc2)nnc1SCc1cccnc1 | -3.41% (inactive) |
| CCc1ccc(OCC(=O)OC(C)C(=O)NC2CC2)cc1 (stereo not drawn) | -3.17% (inactive) |
| Cc1cc(NC(=O)COc2ccc(Cl)cc2Cl)n(CCC#N)n1 | 43.5% (active) |
| COc1ccc(NC(=O)CSc2ncnc3[nH]ncc23)cc1 | 1.38% (inactive) |
| Cc1nc(-c2ccc(F)cc2)c(CC(=O)N2CCN(S(=O)(=O)c3ccc(F)cc3)CC2)s1 | -1.12% (inactive) |
| COc1cc(/C=N/NC(=O)c2ccoc2C)ccc1OCCN1CCCCC1 | 15.6% (inactive) |
| COc1ccc(C(CNC(=O)COc2ccccc2OC)N2CCCCC2)cc1 (stereo not drawn) | -6.3% (inactive) |
| CC1CCN(CCC(=O)Nc2ccccc2)CC1 | 1.18% (inactive) |
| COc1ccc(OC)c(-c2c(=O)n(OCc3ccccc3Br)c3ccccc3[n+]2[O-])c1 | -4.9% (inactive) |
| COc1ccccc1OCC(=O)Nc1c2c(nn1-c1ccc(F)cc1)CS(=O)(=O)C2 | -3.21% (inactive) |
| COc1ccc2[nH]c3nc(SCC(=O)NC4CC4)nnc3c2c1 | -1.61% (inactive) |
| COC(CNC(=O)c1ccc2c(c1)ncn2-c1cc(C)cc(C)c1)OC | -5.14% (inactive) |
| COc1cccc(CNC(=O)C2CCCN(S(=O)(=O)N3CC(C)CC(C)C3)C2)c1 (stereo not drawn) | 3.03% (inactive) |
| COc1ccc(SCCN2CCN(CC(C)C)CCC2=O)cc1 | 4.3% (inactive) and 7.92% (inactive) |
| CCOC(=O)N1CCC(NC(=O)CCc2ccccc2)CC1 | 1.36% (inactive) |
| COc1ccc(N2CCN(S(=O)(=O)CCNC(=O)C34CC5CC(CC(C5)C3)C4)CC2)cc1 | -6.7% (inactive) |
| COC(=O)c1ccc(C(=O)OC)c(NC(=S)N2CCCCC2)c1 | 1.84% (inactive) |
| CCN1CCN(c2sc(S(C)(=O)=O)nc2S(=O)(=O)c2ccc(Cl)cc2)CC1 | 13.5% (inactive) |
| Cc1cc(NC(=O)Nc2ccc(Cl)cc2)n(-c2ccccc2)n1 | 1.95% (inactive) |

| SMILES | max response |
| --- | --- |
| CC(=O)Nc1ccc(S(=O)(=O)NNC(=O)CCc2ccccc2)cc1 | 17.5% (inactive) |
| CC(=O)Nc1ccc(CN2CCN(Cc3ccc(F)c(F)c3)C(CCO)C2)cc1 (stereo not drawn) | -0.733% (inactive) |
| COc1cccc(CNC(=O)CCC2CCCN(C(=O)c3ccc(F)c(Cl)c3)C2)c1 (stereo not drawn) | 0.816% (inactive) |
| C=C(C)CSc1nc(N)c2c3c(sc2n1)CCC3 | 18.4% (active) |
| CCOC(=O)c1c(NC(=O)CCCN2CCOCC2)sc2c1CC(C)(C)OC2 | 12.6% (inactive) |
| CCc1ccccc1OCC(=O)Nc1ccc2c(c1)OCCO2 | 35.2% (active) |
| Cc1cc2oc(=O)cc(CN(C)Cc3ccc(OC(F)F)cc3)c2cc1Cl | -1.16% (inactive) |
| Cc1ccccc1CN1CCC(C(=O)Nc2ccc(Oc3cccnc3)cc2)CC1 | 1.17% (inactive) |
| O=C(c1cc2sccc2n1Cc1ccc(F)cc1)N1CCc2ccccc21 | 16.9% (active) |
| COc1ccc(C(O)(C2CCCCC2)C(CN2CCCC2)c2ccccc2)cc1 (stereo not drawn) | -2.99% (inactive) |
| CN(C)CCN(C(=O)C1CCCCC1)c1nc2cc3c(cc2s1)OCO3 | 15.2% (inactive) |
| O=C1N=C(N2CCOCC2)S/C1=C\C=C/c1ccccc1 | 44.4% (active) |
| COc1cc2c(cc1OC)C(c1ccccc1Br)NC(=O)C2 (stereo not drawn) | 2.36% (inactive) |
| C[C@H]1[C@H]2c3nc4ccccc4n3C[C@H]1ON2C1CCCCC1 | 2.13% (inactive) |
| CCOC(=O)C(NS(=O)(=O)c1ccc(C)cc1)(C(F)(F)F)P(=O)(OCC(C)C)OCC(C)C (stereo not drawn) | -2.77% (inactive) |
| COc1ccc(CNC(=O)c2c[nH]c3c(OC)cc(OC)cc3c2=O)cc1 | 2.74% (inactive) |
| CCCc1nnc(SCC(=O)N2C(C)CCCC2C)n1CC (stereo not drawn) | 7.27% (inactive) |
| COC(=O)c1ccccc1NC(=O)CSc1nc2c(c(=O)[nH]1)CCC2 | -0.834% (inactive) |
| CC(C)c1ccc(Nc2nnc(SCC(=O)c3nnc(-c4ccccc4)o3)s2)cc1 | 23.6% (active) |
| COCCN1C(=O)C(=O)/C(=C(/O)c2ccc(S(=O)(=O)N3CCCCC3)cc2)C1c1ccc(OC)c(OC)c1 (stereo not drawn) | -1.21% (inactive) |
| CNC(=O)c1ccsc1NC(=O)c1ccc(S(=O)(=O)N2CCc3ccccc32)cc1 | -2.6% (inactive) |
| O=C(NCc1ccco1)c1sc2cccc(F)c2c1Cl | 24.8% (active) |
| CC1(C)CC(N2CCN(C(c3ccccc3)c3ccccc3)CC2)=CC(=[N+]2CCCCC2)C1 | -1.68% (inactive) |
| CCNC(=O)CCc1nc(-c2ccc(C(C)(C)C)cc2)no1 | 34.3% (active) |

| SMILES | max response |
| --- | --- |
| COCC(C)NC(=O)c1ccc(Cl)c(Cl)c1 (stereo not drawn) | 0.894% (inactive) |
| Cc1ccc(C(=O)N/C(=C/c2ccc(-c3cccc([N+](=O)[O-])c3)o2)C(=O)NCCCN(C)C)cc1 | -1.07% (inactive) |
| COCCCNC(=O)CN1C(=O)CSc2ccc(S(=O)(=O)N3CCOCC3)cc21 | -0.345% (inactive) |
| COc1cc(OC)c2c(-c3cccc(-c4cccc(N)c4)c3)cc(=O)oc2c1 | -2.04% (inactive) |
| COC(=O)c1ccc(C(=O)NC2CC(C)(C)Cc3c2cnn3-c2ccc(F)cc2)nc1 (stereo not drawn) | 24.5% (active) |
| COc1ccc(C(=O)NC(C)c2nccs2)cc1OC1CCN(C(C)C)CC1 (stereo not drawn) | -0.856% (inactive) |
| CN(Cc1cccs1)C(=O)Cc1c[nH]c2ccccc12 | 18.3% (active) |
| CN(c1ccccc1)S(=O)(=O)c1cccc(NC(=O)Cc2c(F)cccc2Cl)c1 | 10.4% (inactive) |
| Cc1cc(O)cc(O)c1C(=O)Cc1cnn(-c2ccccc2)c1 | 14% (inactive) |
| CCCCOc1ccc(C(=O)NCc2ccco2)cc1 | 27.4% (active) |
| O=C(Nc1ccccc1F)c1ccc2c(c1)OCO2 | 41.4% (active) |
| Cc1c(NC(=O)c2cccnc2)c(=O)n(-c2ccccc2)n1C | -2.61% (inactive) |
| Cn1nccc1C(=O)N1CCCC(C(=O)c2ccc(Oc3ccccc3)cc2)C1 (stereo not drawn) | -1.23% (inactive) |
| CN(C)CCCNC(=S)N1CCN(c2nc(-c3ccccc3)cs2)CC1 | -1.66% (inactive) |
| Cc1ccc(NC(=O)c2sccc2C)cc1[N+](=O)[O-] | 54.5% (active) |
| COc1ccc(NC(=O)C(Br)C(C)C)cc1 (stereo not drawn) | 10.3% (inactive) |
| Cc1cc(=O)oc2c3c(cc(OCC(=O)N[C@H](C(=O)O)c4ccccc4)c12)OC(C)(C)CC3 | -1.78% (inactive) |
| O=C(NCCOc1ccccc1F)Nc1ccc(Br)cc1 | 41.8% (active) |
| CCc1ccc(CN(C)Cc2nc(Cc3ccccc3)no2)nc1 | 0.562% (inactive) |
| O=C(NCc1cccc(Cl)c1)C1CCN(c2nnc(N3CCCC3=O)s2)CC1 | -2.64% (inactive) |
| CCOC(=O)C1CN(S(=O)(=O)c2ccc(OC)cc2)c2cc(Cl)ccc2O1 (stereo not drawn) | -3.3% (inactive) |

Source: PubChem BioAssay AID2314 (National Center for Advancing Translational Sciences (NCATS), 2010)
